Consider 26 compounds from PubChem BioAssay (NCI).

Molecules are shown by their SMILES. The panel holds about 83,000 compounds, 20% with a hit somewhere; the sample as a whole holds those more often.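 Plates (96-well) were seeded with cells, treated with compound at one concentration, and incubated for 48 hours before percent growth was determined.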 Values without a mark were called inactive. Activity calls are given as the source filed them. How the source made its calls: active means growth percent below 10; inactive means the rest.

Holding throughout (assay): NCI-60 one-dose screen, 48 h (100 = growth as untreated, 0 = no growth, -100 = all killed)
Holding throughout (conditions): 10 µM unless noted

For assay [1], the system named is T-47D breast.
Assay [2] deals with MDA-MB-435 melanoma.
Assay [3] has as its system SW-620 colon.
Assay [4] has as its system MCF7 breast.
For assay [5], the system named is HCT-116 colon.
In assay [6] the test system is HCC-2998 colon.
The subject of assay [7] is KM12 colon.
The test system of assay [8] is BT-549 breast.

For the compound `COC(=O)C(=Cc1ccccc1[N+](=O)[O-])C(=O)OC`, the growth in assay [1] is 22.6%; in assay [2] it was 15.5%; in assay [3], 34.7%; in assay [4], 15.4%; in assay [5], 6.83% (active); in assay [6] it was 55.2%. Also, the growth in assay [7] is 15.7%.

Turning to `Oc1cc(Nc2ccnc3cc(Cl)ccc23)c2ncccc2c1`, the growth in assay [1] was 52.1%; in assay [2], 70%; in assay [3], 66.6%; in assay [4], 61%; in assay [5] it was 69.3%; in assay [6], 112%. For the same compound, in assay [7], the growth is 87.6%.

For `O=C(O)c1cn(C2CC2)c2cc(N3CCN(Cc4c(O)ccc5ccccc45)CC3)c(F)cc2c1=O`, the growth was 29.5% in assay [1]; 24.3% in assay [2]; 28.2% in assay [3]; 16.3% in assay [4]; 12.7% in assay [5]; 32.1% in assay [6]. In addition, in assay [7], the growth is 37.5%.

For the compound `C=CCCCCOc1ccccc1-c1cnc(OCCCCC=C)n1C`, the growth was 61.9% in assay [1]; 96.8% in assay [8]; 30.8% in assay [3]; 61% in assay [5]; 61.1% in assay [6]; 38.4% in assay [7].

Consider `C[C@@H](NC(=O)[C@@H](CC(=O)N1CCC(N2CCCCC2)CC1)N1C(=O)[C@@H](N2C(=O)OC[C@@H]2c2ccccc2)[C@H]1/C=C/c1cccc(Cl)c1)c1ccccc1`, for which the growth was 29.9% in assay [1]; 1.09% (active) in assay [2]; 66.3% in assay [3]; 20.8% in assay [4]; 53.7% in assay [5]; 28.5% in assay [6]. The growth in assay [7] was 71.3%.

For the compound `Brc1ccc2c(c1)CN(C1CCCCC1)CO2`, the growth was 96.2% in assay [1]; 103% in assay [2]; 100% in assay [3]; 106% in assay [4]; 108% in assay [5]; 102% in assay [6]. Besides, the growth in assay [7] is 100%.

With `CCN=Cc1c(O)c(O)c(C(C)C)c2cc(C)c(-c3c(C)cc4c(C(C)C)c(O)c(O)c(C=NCC)c4c3O)c(O)c12`, the growth is 35% in assay [1]; 68.1% in assay [2]; 29.2% in assay [3]; 27.3% in assay [4]; 22.5% in assay [5]; 38.9% in assay [6]. Besides, the growth in assay [7] is 21.3%.

For `Cn1ncc2c(Nc3ccc(O)cc3)nc(Cl)nc21`, the growth in assay [1] is 106%; in assay [2], 102%; in assay [3], 118%; in assay [4] it was 94%; in assay [5] it was 108%; in assay [6], 105%. For the same compound, the growth in assay [7] was 106%.

For `COCCCNc1nc(NC(=O)c2cc(OC)cc(OC)c2)cc(-c2cccnc2)n1`, the growth in assay [1] was 63.8%; in assay [2], 100%; in assay [3], 101%; in assay [4] it was 97.8%; in assay [5], 90.3%; in assay [6], 110%. For the same compound, the growth in assay [7] was 103%.

Regarding `O=C(Nc1cc(-c2cccnc2)nc(NCCCN2CCOCC2)n1)c1cc(Br)cc(C(F)(F)F)c1`, the growth in assay [1] was 46.4%; in assay [2], 9.55% (active); in assay [3], 75.4%; in assay [4], 38.6%; in assay [5], 35.7%; in assay [6], 37.8%. For the same compound, the growth in assay [7] is 80%.

For `COC(=O)[C@H](CC(C)C)NC(=O)NC(=O)NC(=O)CI`, the growth is 17.3% in assay [1]; 72.7% in assay [2]; -51.5% (active) in assay [3]; 33.2% in assay [4]; 50% in assay [5]; 91.9% in assay [6]. Also, the growth in assay [7] is 94.1%.

Regarding `c1ccc(-c2n[nH]c(-c3ccccn3)n2)nc1`, the growth is 95.8% in assay [1]; 106% in assay [2]; 117% in assay [3]; 93.5% in assay [4]; 110% in assay [5]; 108% in assay [6]. For the same compound, the growth in assay [7] is 128%.

As to `CC1(C)OC2[C@@H](CNC(=O)NC(=O)NC(=O)CI)O[C@@H](n3cnc4c(NC(=O)Nc5ccccc5)ncnc43)[C@H]2O1` (stereo partly specified), the growth in assay [1] is 49%; in assay [2], 83.8%; in assay [3], -41.9% (active); in assay [4] it was 33%; in assay [5] it was 51.2%; in assay [6] it was 94%. In assay [7], the growth was 84.2%.

`COc1ccc(-c2cc(-c3ccc(Cl)cc3)nc(SCCCCCCC(=O)NO)n2)cc1`: the growth in assay [1] was -2.44% (active); in assay [2] it was 39.2%; in assay [3] it was 25.5%; in assay [4], 22.1%; in assay [5], 14.9%; in assay [6], 59.8%. In assay [7], the growth was 45.9%.

For `Cn1cc(-c2noc(-c3cn(C)c4ncc(F)cc34)n2)c2ccccc21`, the growth was 42.3% in assay [1]; 72.8% in assay [2]; 56.1% in assay [3]; 34.1% in assay [4]; 27% in assay [5]; 86.6% in assay [6]. In addition, in assay [7], the growth is 62.7%.

As to `COc1ccc(/C=C(/C2=NCCN2)n2ccc3ccccc32)cc1`, the growth is 86.2% in assay [1]; 89.9% in assay [2]; 87.1% in assay [3]; 83.4% in assay [4]; 83% in assay [5]; 98.5% in assay [6]. Also, in assay [7], the growth is 95.8%.

In the case of `COc1ccc2[nH]c(C(=O)N3CCN(C(=O)OCc4ccc5c(Br)cc(Br)c(O)c5n4)CC3)cc2c1`, the growth was -62.5% (active) in assay [1]; -86.6% (active) in assay [2]; -70.3% (active) in assay [3]; -58.4% (active) in assay [4]; -87.1% (active) in assay [5]; -90.7% (active) in assay [6]. Further, the growth in assay [7] is -59.8% (active).

In the case of `O=C(NCCCNC(=O)OCc1ccc2cccc(O)c2n1)OCc1ccc2cccc(O)c2n1`, the growth in assay [1] is 49.1%; in assay [2], 18.5%; in assay [3], 4.75% (active); in assay [4] it was 19.3%; in assay [5], -46.3% (active); in assay [6] it was 85.1%. Moreover, the growth in assay [7] was 53.3%.

With `Cc1ccc2c(c1)/C(=N\N=C/c1cn(C(C)C)c3ccccc13)C(=O)N2`, the growth was 24.9% in assay [1]; 18.8% in assay [2]; 46.4% in assay [3]; 8.52% (active) in assay [4]; 28.1% in assay [5]; 49.4% in assay [6]. Besides, the growth in assay [7] is 73.7%.

Take `C#CCC(C(=O)OCC)C(=O)OCC`: the growth in assay [1] is 114%; in assay [2], 97.8%; in assay [3], 106%; in assay [4] it was 98%; in assay [5], 105%; in assay [6], 101%. In addition, the growth in assay [7] is 106%.

As for `C[C@]12CCc3c(ccc4cc(O)ccc34)[C@@H]1CC[C@H]2O`, the growth in assay [1] is 91.8%; in assay [2] it was 80.1%; in assay [3], 99.1%; in assay [4], 116%; in assay [5], 102%; in assay [6], 107%. Further, the growth in assay [7] was 98.1%.

As to `Nc1ccc2c(c1)Cc1cc(NC(=O)C(F)(F)F)ccc1-2`, the growth in assay [1] is 81.8%; in assay [2], 102%; in assay [3], 105%; in assay [4] it was 60.1%; in assay [5], 108%; in assay [6], 105%. Further, the growth in assay [7] is 97.7%.

Regarding `CCOC(=O)CC(c1ccccc1)C(C#N)c1ccccc1` (stereo unspecified), the growth in assay [1] was 89.6%; in assay [2], 96.4%; in assay [3] it was 95.3%; in assay [4] it was 99.8%; in assay [5], 92%; in assay [6], 114%. Besides, the growth in assay [7] was 92.3%.

Consider `O=C(Nc1ccc(Cl)c(C(F)(F)F)c1)Nc1ccc(-c2cccnc2)cc1N1CCC(CO)CC1`, for which the growth in assay [1] was 5.62% (active); in assay [2] it was 15.5%; in assay [3], 35.5%; in assay [4], 16.2%; in assay [5], 11.8%; in assay [6], 13.9%. Further, the growth in assay [7] was 25.7%.

For `COc1ccc2c(c1)C(C)Cc1c(Cl)ncnc1N2C` (stereo unspecified), the growth in assay [1] was 4.2% (active); in assay [2], -25.2% (active); in assay [3] it was 3.63% (active); in assay [4], 1.16% (active); in assay [5] it was 7.03% (active); in assay [6], 22.3%. Also, the growth in assay [7] is 4.12% (active).

For `CSc1nc2sc3cc(Cl)c(Cl)cc3n2c(=N)c1C#N`, the growth in assay [1] was 89.4%; in assay [2], 97.7%; in assay [3], 98.1%; in assay [4], 60.5%; in assay [5] it was 100%; in assay [6] it was 106%. Moreover, in assay [7], the growth was 98.9%.
